# Screen size: about 4,800 compounds; about 420 (8.8%) showed an effect of 50% or more. The sample as a whole holds a higher share of strong results than the screen did.
# System: Plasmodium falciparum
# Assay: Confirmatory screen in NF54 nanoGlo assay, in single point, at 2uM, 72h
# Assay type: functional, Erythrocyte
# Details: timepoint 72 hour
row,SMILES,% Inhibition
1,CCCCCNC(=O)NCc1ncoc1C,-1%
2,Cc1ccc([C@H]2C=NN(c3ccc(Br)cc3)C2=O)cc1,20%
3,Cn1cccc1C(=O)N1CCCN(S(C)(=O)=O)[C@H]2CCC[C@H]2C(=O)NCC1,0%
4,CCN(C)C1(CNC(=O)c2ccc(-c3cc(F)ccc3O)cc2)CCCC1,26%
5,Cc1ccc(COc2cccc(CNC3CC3)c2)cc1,-7%
6,CN(C(=O)C1C(C(=O)O)C1(C)C)c1ccccc1OC(F)F (configuration not stated),-2%
7,COc1ccc(-n2nc(C)c3c2NC(=O)C[C@@H]3c2ccc3c(c2)OCO3)cc1,-5%
8,Cc1nn(C)c2c(N3CCOCC3)nc(C3CC3)nc12,-8%
9,CN([C@H]1CCc2ccccc21)S(=O)(=O)c1ccc2c(c1)CCC2,7%
10,CC1CN(C(=O)Cn2nnc3ccccc3c2=O)CC1N(C)C (configuration not stated),-4%
11,COC(=O)c1cc(Cl)c(Cl)cc1N,-6%
12,COc1cccc(CNC(C)(C)C)c1OCC(=O)NC(C)(C)C,-5%
13,O=C(Nc1ccc(C2(c3ccc(NC(=O)c4ccc(F)cc4)cc3)c3ccccc3C(=O)c3ccccc32)cc1)c1ccc(F)cc1,67%
14,CCCCN1C(=O)[C@H]2[C@H]([C@H](O)c3ccc(Cl)cc3)N[C@@]3(C(=O)Nc4ccccc43)[C@H]2C1=O,25%
15,Cc1ccc(S(=O)(=O)N2CCCC(=O)c3ccccc32)cc1,-3%
16,C[C@H](Nc1nc(N2CCCCC2)nc2ccccc12)c1ccccc1,-1%
17,COc1ccc(C2=NN(C(C#N)c3cccc(OC)c3O)C(c3ccccc3)C2)cc1 (configuration not stated),4%
18,CCOc1ccc(NC(=O)c2cnc(N(Cc3ccccc3)C(C)C)nc2N)cc1,-15%
19,Nc1c(-c2nc3ccccc3[nH]2)c2nc3ccccc3nc2n1Cc1ccccc1F,64%
20,O=C(Nn1cnc2ccccc2c1=O)c1cnccn1,2%
21,CC(C)(C)OC(=O)N1CCN(C[C@H]2CN(c3ccc(F)cc3)C(=O)O2)CC1,-11%
22,Cc1c(C)c2ccc(NC(=O)c3cc4ccccc4o3)cc2[nH]c1=O,74%
23,O=C(O)C1C2C=CC(O2)C1C(=O)NC1CCCc2ccccc21 (configuration not stated),-4%
24,COc1ccccc1CNC(=O)c1cnn2c(-c3ccc(Cl)cc3)ccnc12,-4%
25,CCN1CCC(NC(=O)CCc2c[nH]c3ccccc23)CC1,4%
26,Cc1ccc2c(c1)ncc1c(-c3ccccc3)nn(-c3ccc(F)cc3)c12,-5%
27,COc1ccccc1C(=O)NC1=NN2C(=NC(c3ccc(Cl)cc3)=C[C@H]2c2ccc(Cl)cc2)N1,94%

# — ChEMBL document CHEMBL4888484, “Replenishing the malaria drug discovery pipeline: Screening and hit evaluation of the MMV Hit Generation Library 1 (HGL1) against asexual blood stage Plasmodium falciparum ,using a nano luciferase reporter read-out” (2022)
